Screening results as filed in PubChem.
L3MBTL1 block – blocks human L3MBTL1; AlphaScreen L3MBTL1–H3K9me1 peptide binding; Potency, µM (highest dose often 57.1 µM), hits mostly inhibitors; actives 0.66% (n = 230,000); AID 485360; further: nearly all actives have a fitted effect of over 60% in size
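L3MBTL1 (50 nM) pre-complexed 30 min with biotinylated H3(1-15)K9me1 peptide (75 nM), then compounds added for 30 min at room temperature; AlphaScreen streptavidin donor/nickel chelate acceptor beads (10 ug/mL final) read after 30 min dark incubation.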
BAZ2B inh – inhibitors of human BAZ2B bromodomain | Q9UIF8 | AlphaScreen BAZ2B-H3K14Ac peptide displacement | Potency, µM (highest dose often 114 µM), hits mostly inhibitors | actives 4.4% (n = 360,000) | AID 504333; further: nearly all actives have a fitted effect of over 60% in size
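AlphaScreen displacement of biotin-H3(5-23)K14Ac peptide (50 nM final) from BAZ2B (50 nM final) in PBS pH 7.4, 0.01% Tween-20; complex preformed 30 min RT, then compounds (top 110 uM) 30 min RT, beads 20 min dark.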
G9a block – inhibitors of human histone lysine methyltransferase G9a. Potency, µM (titrated, usually from 102 µM), most hits filed as inhibitors. AID 504332. G9a H3K9 monomethylation, AlphaScreen, 2 h. Q96KQ7. actives 8.8% (n = 350,000); further: nearly all actives have a fitted effect of over 75% in size
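AlphaScreen read-out: biotin-H3K9 peptide (500 nM) methylation by 20 nM enzyme with 20 uM SAM, 2 h at room temperature after 15 min compound preincubation; anti-monomethyl H3K9 antibody plus donor/acceptor beads, 10 min dark.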
HP1b chromo inh – blocks HP1-beta chromodomain binding to methylated histone tails; actives 0.56% (n = 390,000); AlphaScreen HP1-beta / biotin-H3K9me3 peptide binding; Potency, µM (top dose mostly 114 µM), usual class: inhibitors; P83916; further: nearly all actives have a fitted effect of over 70% in size
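AlphaScreen: HP1-beta (50 nM) preformed 30 min with biotin-H3(1-18)K9me3 peptide (50 nM) in PBS pH 7.4, 0.01% Tween-20. Compound added for 30 min at RT, then streptavidin donor/nickel chelate acceptor beads (10 ug/mL) for 30 min.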
JMJD2A Tudor inh – blocks the human JMJD2A Tudor domain. AID 504339. actives 4.4% (n = 390,000). O75164. Potency, µM (titrated, usually from 114 µM), most hits filed as inhibitors. AlphaScreen JMJD2A-Tudor / H3K4me3 peptide binding; further: nearly all actives have a fitted effect of over 50% in size
Hits are given with their value; 0 = inactive; ? = inconclusive; - = not tested or not shown; [ ] = dose if it differs, or a comment. Sampled rows, rich in hits. Any-hit rate of the full collection: about 11%. The call rests on the fitted dose curve; in most records, active means well fitted inhibition curve with a large enough effect; inconclusive means small, poorly fitted or top-dose-only effect; inactive means no such curve, though single readings can be large or run the other way.

SMILES | L3MBTL1 block | BAZ2B inh | G9a block | HP1b chromo inh | JMJD2A Tudor inh
NC1=NCC2c3ccccc3Cc3ccccc3N12 (stereo not given) | - | - | 0 | - | -
CCOc1ccc(S(=O)(=O)Nc2ccc3c(c2)N(C(C)=O)CCC3)cc1 | - | 0 | 0[12.7 µM] | 0 | 0
CN(C(=O)CSc1nc2cc(C(=O)O)ccc2c(=O)n1Cc1ccccc1)C1CCS(=O)(=O)C1 (stereo not given) | 0 | 0 | 50.1µM | 0 | 0
CC(=O)NC1Sc2ccccc2N=C1c1ccccc1 (stereo not given) | - | 0 | ? | ? | 50.1µM
CCc1ccc2[nH]c(=O)c(C(c3nnnn3CCOC)N3CCN(c4ccccc4)CC3)cc2c1 (stereo not given) | 0 | 0 | 28µM | 0 | ?
O=C(O)c1cc(-c2cccs2)nn1-c1ccccc1 | 0 | 0 | 45µM | 0 | 0
O=C(N/N=C/c1ccc(O)c(O)c1)c1cc(-c2ccccc2)nc2ccccc12 | - | ? | 44.7µM | 0 | ?
CN(Cc1cccs1)C(=O)CSc1nc(N)cc(N)n1 | 0 | - | 0 | 0 | 79µM
O=C(CSc1nnnn1-c1ccccc1)c1ccc(O)cc1O | 0 | 0 | 0 | 0 | 0
CCN1C(=O)[C@H]2[C@H]3CN=C(SCc4ccc(C)cc4)N3[C@@](C)(C(=O)OC)[C@H]2C1=O | 0 | - | - | 0 | 0
Cc1ccc(/C(O)=C/c2nc3ccccc3oc2=O)cc1 | 0 | 0 | 28µM | 0 | 0
Cc1ccc(NC(=O)c2ncn(CC(=O)N[C@H](C)c3cccc4ccccc34)n2)cc1C | 0 | - | - | 0 | 0
C#CCOCCOCCOCCNc1nc(N2CCOCC2)nc(N2CCN(C(=O)[C@H](Cc3cc4ccccc4[nH]3)n3cc([C@@H](N)CC(C)C)nn3)CC2)n1 | 0 | 0 | ? | 0 | ?
COC(=O)N1CCC[C@@]2(CCN(C(=O)Nc3ccccc3)C2)C1 | - | - | 0[12.7 µM] | - | -
COc1ccccc1CNc1nc(-c2ccco2)nn1C(=O)c1ccccc1[N+](=O)[O-] | - | ? | 11µM | 0 | ?
CCOC(=O)c1c(-c2ccc(C)o2)csc1NC(=S)NC(=O)c1ccccc1Br | 0 | 0 | 31.6µM | ? | ?
COc1ccc(S(=O)(=O)/N=C2\C=C(Nc3ccc(O)cc3)C(=O)c3ccccc32)cc1 | - | 8.9µM | 8.9µM | 10µM | 5.6µM
O=C(OCc1cc(=O)n2nc(-c3cccs3)sc2n1)c1ccc(F)cc1 | - | 0 | 0 | 0 | 0
COc1ccccc1-c1nc2ccccc2nc1-c1ccccc1OC | 0 | 0 | 0 | 0 | 0
CCOC(=O)C1CCN(C(=O)C2CCN(c3nnc(C)c4c(C)n(-c5ccccc5)nc34)CC2)CC1 | - | 0 | 0 | 0 | 0
CSc1cccc(NC(=O)c2nnn(CC(=O)Nc3cc(C)cc(C)c3)c2N)c1 | - | 0 | 0 | 0 | 14.1µM
CC(C)c1ccc(OCc2ccc(C(=O)N(C)C)o2)cc1 | - | ? | 0 | 0 | 0
CCCC(=O)Nc1nc(C)c(-c2csc(Nc3ccc(Cl)cc3)n2)s1 | 0 | 28.2µM | 0[0.501 µM] | ? | ?
CCOC(=O)C1CCCN(C2=NC(=O)/C(=C/c3ccc(OC)c(OC)c3)S2)C1 (stereo not given) | - | 0 | 0 | 0 | 0
Cc1ccc(-c2[nH]ncc2CNCc2ccc(CN(C)C)cc2)cc1 | - | - | - | 0 | 0
SMILES | L3MBTL1 block | BAZ2B inh | G9a block | HP1b chromo inh | JMJD2A Tudor inh
COc1ccc(N2CCN(C(CNC(=O)C(=O)NCc3ccc(F)cc3)c3cccnc3)CC2)cc1 (stereo not given) | - | 0 | 0 | 0 | 0
O=S(=O)(c1ccccc1)N1CCN(S(=O)(=O)c2ccc3c(c2)OCCO3)CC1 | - | - | - | - | 0
COc1ccc(-c2ccc(N(C)C)cc2)cc1[C@H]1[C@@H]2C=CCC[C@@]2(C)C(=O)N1Cc1ccccc1 | - | 7.9µM | ? | ? | 14µM
O=C(CCn1c(=O)oc2ccccc21)NCc1ccc2c(c1)OCO2 | 0 | 0 | 0 | 0 | 0
Cc1sc(-n2c(C)cc(/C=C3\SC(=S)NC3=O)c2C)c(C#N)c1C | 0 | 0 | ? | ? | 40µM
Cc1ccc(C)c2[nH]c(=O)c(CN(CCN3CCCC3)C(=O)Nc3cccc(Cl)c3)cc12 | 0 | 0 | 28µM | 0 | 0
CC(C)(C)c1ccc(OCCC(=O)OCC(=O)Nc2ccc(N3CCOCC3)cc2)cc1 | 0 | 0 | 45µM | 0 | 0
Cc1cc(C)cc(-n2c(C)cc(C(=S)N3CCOCC3)c2C)c1 | 0 | 44.7µM | 4.47µM | ? | 56.2µM
O=[N+]([O-])c1cc(-c2csc(NCCc3nc4cc(C(F)(F)F)ccc4n3CCCO)n2)ccc1Cl | - | - | - | 0 | 45µM
